# Hits are enriched below; roughly 1.1% of the tested compounds scored in any of these assays.
# sEH act = soluble epoxide hydrolase activators, primary screen, biochemical, human sEH; AID 717, 2007; 0.04% of 91,000 active; activation, % at 2 µM; purified human sEH enzymatic activity, activator screen; in the data active = activation above about 37%
# IL1B cytotox = cytotoxicity in IL-1B stimulated HUVEC, primary screen, cytotoxicity control for IL-1B NFkB translocation project, imaging, Hoechst nuclear count, IL-1B stimulus; HUVEC cell count loss; cell count reduction, % at 2 µM; 0.41% of 94,000 active; AID 845, 2007;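 active = cell count reduction more than 3 SD above the screen-wide mean, cut at about 70% in these data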;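 also: normalized per plate to untreated control cells as the no-loss baseline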
# sEH inhibitor = soluble epoxide hydrolase inhibitors, primary screen, biochemical, human sEH; recombinant human sEH enzymatic activity assay; Bifunctional epoxide hydrolase 2 (Homo sapiens), P34913; inhibition, % at 2 µM; 0.34% of 91,000 active; in the data active = inhibition above about 80%
# NFkB transloc pot = enhancers of NFkB p65 translocation in HUVEC – imaging, IL-1B stimulus, high-content imaging, primary screen; HUVEC IL-1B NFkB p65 nuclear translocation imaging; activation, % at 2 µM; 0.3% of 94,000 active; AID 819, 2007;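 active = activation above 40%, about the mean plus 3 SD, also judged a hit on visual image review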;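 also: percent activation is computed from the nuclear over cytoplasmic p65 intensity ratio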
# NFkB transloc inh = inhibitors of IL-1B driven NFkB p65 nuclear import, primary screen, imaging, HUVEC, IL-1B stimulus, high-content imaging. HUVEC IL-1B NFkB p65 nuclear translocation imaging. inhibition, % at 2 µM. 0.43% of 94,000 active;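 active = inhibition above about 30% together with a positive call from visual inspection of the well image, limit read from the data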;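 also: nuclear over cytoplasmic p65 intensity ratio measured by imaging; 0% = IL-1B stimulated DMSO wells and 100% = unstimulated DMSO wells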
# * = called active by the depositor; · = not tested or not shown.
SMILES,sEH act,IL1B cytotox,sEH inhibitor,NFkB transloc pot,NFkB transloc inh
CC(/C=N/Nc1nnc2c(n1)[nH]c1ccccc12)=C\c1ccco1,6,4,-5,65*,-65
COc1ccc(NC(C)=O)cc1NC(=O)CN1CCN(C(=O)c2ccco2)CC1,12,24,-9,-2,2
CCCN1Cc2cccc(C(=O)N3CCN(c4ccccc4)CC3)c2C1=O,-1,94*,0,32,-32
CCCCNC(=O)CSc1nc2ccccc2c(=O)n1CCNC(C)=O,6,-14,-6,6,-6
O=C(NCCC1=CCCCC1)C1CCN(c2nc3ccccc3o2)CC1,-85,8,85*,10,-10
CC(=O)NC1CC2CCCC(C1)N2C(=O)Nc1ccc(Cl)c(C(F)(F)F)c1 (centres undefined),-88,-8,87*,29,-30
COc1ccc(C2CC(=O)c3c(C)nc(N4CCN(c5ccccc5)CC4)nc3C2)cc1 (centres undefined),·,16,·,15,-15
COc1ccc(NC(=O)OC(C)C)cc1,12,9,-10,-1,1
O=C(CSc1nnc(C2CC2)n1-c1ccccc1)Nc1ccc(N2CCOCC2)cc1,6,14,-7,4,-4
Cc1ccc(NC(=O)COc2ccc3oc4c(c3c2)CCCC4)nc1,7,80*,-11,16,-16
COC(/C=C/Nc1ccc(C)c(C)c1)=C(C#N)C#N,13,28,-15,16,-16
Cc1nn(C)c(C)c1S(=O)(=O)N1CCC(C(=O)NCC2COc3ccccc3O2)CC1 (centres undefined),·,-6,·,42*,-42
CC1CCN(CCC(=O)Nc2ccc3c(c2)CCC3)CC1,-6,-16,6,0,0
O=C(CSCc1ccc(Cl)cc1)N/N=C/c1ccc(Cl)cc1Cl,-80,-36,80*,-7,7
CC1=C(C(N)=O)C(c2ccc(Cl)cc2Cl)n2ncnc2N1 (centres undefined),-8,63,8,-96,96*
CCc1cc(=O)oc2cc(OCC(N)=O)c(Cl)cc12,-3,-6,3,-3,3
O=C1NC(Nc2ccccn2)(C(F)(F)F)C(=O)N1c1ccc(F)cc1 (centres undefined),6,-38,-5,7,-7
O=C(O)CCS(=O)(=O)c1nc(-c2cccs2)cc(C(F)(F)F)n1,7,-9,-9,5,-5
Cc1ccc(C)c(N2CCN(C(=O)CC3Sc4ccccc4NC3=O)CC2)c1 (centres undefined),-3,79*,1,-5,5
NS(=O)(=O)c1ccc(CNC(=O)/C=C/c2c(Cl)cccc2Cl)cc1,-92,-36,92*,8,-8
COc1cc(SC)ccc1C(=O)Nc1ccc2c(c1)OCCO2,0,-38,0,45*,-45
O=S(=O)(c1ccc(-n2cnnn2)cc1)N(C1CCCCC1)C1CCCCC1,0,-1,0,-3,3
CCNc1nc(NCC)nc(N/N=C/c2ccc([N+](=O)[O-])o2)n1,2,10,-1,-4,4
COC(=O)c1ccc(S(=O)(=O)N2C3CCC2CC(NC(=O)NC2CCCCC2)C3)cc1 (centres undefined),-98,6,98*,17,-17
CN(C)c1ccc(C(=S)NCc2ccco2)cc1,6,-4,-9,11,-11
SMILES,sEH act,IL1B cytotox,sEH inhibitor,NFkB transloc pot,NFkB transloc inh
N#CC1=C(N)OC2=C(C(=O)CCC2)C1c1ccccc1 (centres undefined),-6,4,6,7,-7
COc1ccc(CN2CC(C(=O)N3CCOCC3)CC2=O)cc1 (centres undefined),18,-3,-20,2,-2
Cc1cccc(C(=O)n2c(=S)nc3ccccn32)c1,2,-4,0,3,-3
Cc1ccnc(N/C=C(/NC(=O)c2ccccc2)C(=O)N/N=C\c2ccc(F)cc2)n1,-6,78*,8,-56,56*
Cc1cc(NCCOCCO)n2ncc(-c3ccc(Cl)cc3)c2n1,4,91*,-1,29,-29
CCOc1ccc(OCc2ccc(C(=O)N3N=C(C(F)F)CC3(O)C(F)F)o2)cc1 (centres undefined),-4,-16,7,45*,-45
CC(C)CCN1CC(C(=O)N2CCN(c3ccc(F)cc3)CC2)CC1=O (centres undefined),-3,76*,0,15,-15
COc1ccc(S(=O)(=O)N2C3CCC2CC(NC(=O)C2CC2)C3)cc1 (centres undefined),-7,19,6,5,-5
CN(C1CCCCC1)S(=O)(=O)c1ccc(-n2cnnn2)cc1,-1,-21,1,50*,-50
Cc1ccc(Nc2nnns2)cc1,5,-14,-2,-38,38*
